# Source: the supplement of paper PMC7765376
# The full ranking holds about 1,500 compounds; the median of “Excess HSA synergy score (sum over dose matrix of excess over highest single agent)” is about 43, and the lowest 2% start at about -900. What follows is part of a selection rich in the lowest values, with near analogues and random picks from the rest.
# Test system: PEO-1
# Test: Excess HSA synergy score (sum over dose matrix of excess over highest single agent) (score (summed % response)); higher = less synergy / more antagonism (negative = synergy)
# Conditions: 72 h, read-out: viability/apoptosis luminescence (CellTiter-Glo or Caspase3-Glo / not stated per table)
# [1] = matrix design: 6x6, 5-fold dilutions (primary screen)
# [2] = matrix design: 10x10, 9-step dilutions (confirmatory)
SMILES,Excess HSA synergy score [1],Excess HSA synergy score [2]
C=C1CC[C@@H]2[C@](C)(CO)[C@H](O)CC[C@@]2(C)[C@@H]1C/C=C1/C(=O)OC[C@H]1O [Andrographolide] + CC[C@H](NC(=O)[C@H](C)NC)C(=O)N1C[C@@H](O)C[C@H]1Cc1c(-c2[nH]c3cc(F)ccc3c2C[C@@H]2C[C@H](O)CN2C(=O)[C@H](CC)NC(=O)[C@H](C)NC)[nH]c2cc(F)ccc12 [Birinapant],12.7,
Cn1cc(CNCC2CCN(c3ncc(C(=O)NO)cn3)CC2)c2ccccc21 [Quisinostat] + CC[C@H](NC(=O)[C@H](C)NC)C(=O)N1C[C@@H](O)C[C@H]1Cc1c(-c2[nH]c3cc(F)ccc3c2C[C@@H]2C[C@H](O)CN2C(=O)[C@H](CC)NC(=O)[C@H](C)NC)[nH]c2cc(F)ccc12 [Birinapant],-161,-1370
c1cc(-c2sc(-c3ccncc3)c(-c3ccncc3)c2-c2ccncc2)ccn1 + CC[C@H](NC(=O)[C@H](C)NC)C(=O)N1C[C@@H](O)C[C@H]1Cc1c(-c2[nH]c3cc(F)ccc3c2C[C@@H]2C[C@H](O)CN2C(=O)[C@H](CC)NC(=O)[C@H](C)NC)[nH]c2cc(F)ccc12 [Birinapant],153,
Cc1nc(Nc2ncc(C(=O)Nc3c(C)cccc3Cl)s2)cc(N2CCN(CCO)CC2)n1 [Dasatinib] + CC[C@H](NC(=O)[C@H](C)NC)C(=O)N1C[C@@H](O)C[C@H]1Cc1c(-c2[nH]c3cc(F)ccc3c2C[C@@H]2C[C@H](O)CN2C(=O)[C@H](CC)NC(=O)[C@H](C)NC)[nH]c2cc(F)ccc12 [Birinapant],-329,-1400
NC(=O)c1cnc(-c2ccc(C3(N)CCC3)cc2)c(-c2ccccc2)c1 + CC[C@H](NC(=O)[C@H](C)NC)C(=O)N1C[C@@H](O)C[C@H]1Cc1c(-c2[nH]c3cc(F)ccc3c2C[C@@H]2C[C@H](O)CN2C(=O)[C@H](CC)NC(=O)[C@H](C)NC)[nH]c2cc(F)ccc12 [Birinapant],61.1,
CN1CCc2c(c3ccccc3n2Cc2ccc(C(=O)NO)cc2)C1 [Tubastatin A] + CC[C@H](NC(=O)[C@H](C)NC)C(=O)N1C[C@@H](O)C[C@H]1Cc1c(-c2[nH]c3cc(F)ccc3c2C[C@@H]2C[C@H](O)CN2C(=O)[C@H](CC)NC(=O)[C@H](C)NC)[nH]c2cc(F)ccc12 [Birinapant],-71.8,
N#CCNC(=O)c1ccc(-c2ccnc(Nc3ccc(N4CCOCC4)cc3)n2)cc1 [Momelotinib] + CC[C@H](NC(=O)[C@H](C)NC)C(=O)N1C[C@@H](O)C[C@H]1Cc1c(-c2[nH]c3cc(F)ccc3c2C[C@@H]2C[C@H](O)CN2C(=O)[C@H](CC)NC(=O)[C@H](C)NC)[nH]c2cc(F)ccc12 [Birinapant],-152,
C=CC(=O)Nc1cccc(Sc2nc(Nc3ccc(N4CCN(C)CC4)cc3)ncc2Cl)c1 + CC[C@H](NC(=O)[C@H](C)NC)C(=O)N1C[C@@H](O)C[C@H]1Cc1c(-c2[nH]c3cc(F)ccc3c2C[C@@H]2C[C@H](O)CN2C(=O)[C@H](CC)NC(=O)[C@H](C)NC)[nH]c2cc(F)ccc12 [Birinapant],73.6,
Cc1cc(Nc2cc(N3CCN(C)CC3)nc(Sc3ccc(NC(=O)C4CC4)cc3)n2)n[nH]1 [Tozasertib] + CC[C@H](NC(=O)[C@H](C)NC)C(=O)N1C[C@@H](O)C[C@H]1Cc1c(-c2[nH]c3cc(F)ccc3c2C[C@@H]2C[C@H](O)CN2C(=O)[C@H](CC)NC(=O)[C@H](C)NC)[nH]c2cc(F)ccc12 [Birinapant],-170,
CN(C)C(=O)c1ccc(S(=O)(=O)c2ccc(NC(=O)[C@@](C)(O)C(F)(F)F)c(Cl)c2)cc1 + CC[C@H](NC(=O)[C@H](C)NC)C(=O)N1C[C@@H](O)C[C@H]1Cc1c(-c2[nH]c3cc(F)ccc3c2C[C@@H]2C[C@H](O)CN2C(=O)[C@H](CC)NC(=O)[C@H](C)NC)[nH]c2cc(F)ccc12 [Birinapant],50.1,
COc1ccc(-c2cc3nccn3c(Nc3ncccc3C(N)=O)n2)cc1OC + CC[C@H](NC(=O)[C@H](C)NC)C(=O)N1C[C@@H](O)C[C@H]1Cc1c(-c2[nH]c3cc(F)ccc3c2C[C@@H]2C[C@H](O)CN2C(=O)[C@H](CC)NC(=O)[C@H](C)NC)[nH]c2cc(F)ccc12 [Birinapant],38,
Cc1nc(N)sc1-c1ccnc(Nc2ccc(N3CCOCC3)cc2)n1 + CC[C@H](NC(=O)[C@H](C)NC)C(=O)N1C[C@@H](O)C[C@H]1Cc1c(-c2[nH]c3cc(F)ccc3c2C[C@@H]2C[C@H](O)CN2C(=O)[C@H](CC)NC(=O)[C@H](C)NC)[nH]c2cc(F)ccc12 [Birinapant],9.08,
Cc1ccc(-c2ncn(-c3ccc(Nc4nccc(-c5cccc(N6CCOCC6)c5)n4)cc3)n2)cn1 + CC[C@H](NC(=O)[C@H](C)NC)C(=O)N1C[C@@H](O)C[C@H]1Cc1c(-c2[nH]c3cc(F)ccc3c2C[C@@H]2C[C@H](O)CN2C(=O)[C@H](CC)NC(=O)[C@H](C)NC)[nH]c2cc(F)ccc12 [Birinapant],108,-998
Cn1cc(C[C@@H](N)C(=O)O)c2ccccc21 [Indoximod] + CC[C@H](NC(=O)[C@H](C)NC)C(=O)N1C[C@@H](O)C[C@H]1Cc1c(-c2[nH]c3cc(F)ccc3c2C[C@@H]2C[C@H](O)CN2C(=O)[C@H](CC)NC(=O)[C@H](C)NC)[nH]c2cc(F)ccc12 [Birinapant],168,
CCCS(=O)(=O)Nc1ccc(F)c(C(=O)c2c[nH]c3ncc(Cl)cc23)c1F + CC[C@H](NC(=O)[C@H](C)NC)C(=O)N1C[C@@H](O)C[C@H]1Cc1c(-c2[nH]c3cc(F)ccc3c2C[C@@H]2C[C@H](O)CN2C(=O)[C@H](CC)NC(=O)[C@H](C)NC)[nH]c2cc(F)ccc12 [Birinapant],-164,
NC1(c2ccc(-c3nc4ccn5c(=O)[nH]nc5c4cc3-c3ccccc3)cc2)CCC1 + CC[C@H](NC(=O)[C@H](C)NC)C(=O)N1C[C@@H](O)C[C@H]1Cc1c(-c2[nH]c3cc(F)ccc3c2C[C@@H]2C[C@H](O)CN2C(=O)[C@H](CC)NC(=O)[C@H](C)NC)[nH]c2cc(F)ccc12 [Birinapant],208,
